Compound activity (PubChem BioAssay)
Most compounds without a hit are left out; they make up all but 1.5% or so of the library.
Eya2 inh: qHTS Assay for Inhibitors of the Phosphatase Activity of Eya2. Protein phosphatase EYA2 (Homo sapiens), O00167. recombinant Eya2, OMFP fluorescence dephosphorylation (OMFP is methylfluorescein phosphate). Potency, µM (top dose mostly 76.9 µM), hits mostly inhibitors. 330,000 compounds, 0.006% hits. AID 488837, 2010
Target sequence (O00167 whole entry, looked up): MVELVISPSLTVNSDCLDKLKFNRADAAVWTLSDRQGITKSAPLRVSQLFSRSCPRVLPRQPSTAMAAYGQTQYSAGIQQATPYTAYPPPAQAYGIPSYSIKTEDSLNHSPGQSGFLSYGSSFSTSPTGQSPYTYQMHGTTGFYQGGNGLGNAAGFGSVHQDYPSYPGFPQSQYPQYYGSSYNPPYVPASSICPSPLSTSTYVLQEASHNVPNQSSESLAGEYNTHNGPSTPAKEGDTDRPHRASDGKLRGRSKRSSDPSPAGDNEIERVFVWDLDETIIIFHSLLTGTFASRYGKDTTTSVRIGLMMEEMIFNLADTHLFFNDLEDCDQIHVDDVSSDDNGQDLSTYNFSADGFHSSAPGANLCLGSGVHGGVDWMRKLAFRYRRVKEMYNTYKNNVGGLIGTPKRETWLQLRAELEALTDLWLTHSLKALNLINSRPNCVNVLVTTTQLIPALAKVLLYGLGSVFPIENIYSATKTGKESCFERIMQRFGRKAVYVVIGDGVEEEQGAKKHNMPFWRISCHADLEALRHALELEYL
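Eya2 protein (added as 0.2 uM solution) was preincubated with compound for 10 min at ambient temperature in 50 mM HEPES pH 7.5, 50 mM NaCl, 5 uM MgCl2, 0.05% BSA, 1 mM DTT. OMFP (added at 50 uM) then reacted 10 min; fluorescence read at 485/525 nm.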
mIDH1 inhibitor: qHTS for Inhibitors of mutant isocitrate dehydrogenase 1 (IDH1): qHTS | Isocitrate dehydrogenase [NADP] cytoplasmic (Homo sapiens), O75874 | IDH1-R132H enzyme, NADPH consumption, diaphorase/resazurin fluorescence | Potency, µM (series often up to 76.6 µM), usual class: inhibitors | 390,000 compounds, 0.093% hits | AID 602179, 2012; also: nearly all actives have a fitted effect of over 65% in size
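IDH1-R132H (0.5 ug/mL dispensed) in pH 7.5 Tris buffer was preincubated 30 min with compound, then given a substrate mix of 0.016 mM NADPH and 2 mM alpha-KG for 80 min at room temperature; remaining NADPH was read by diaphorase/resazurin fluorescence.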
Coupling enz: qHTS Assay for Inhibitors of Fructose-1,6-bisphosphate Aldolase from Giardia Lamblia: Coupling assay counterscreen. coupling enzyme system counterscreen, AmpLite Red fluorescence. activity change, negative = inhibition, % at 58.2 µM, hits read low. 290,000 compounds, 0.67% hits. AID 2472, 2010; in the data active = activity change below about -30%
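Counterscreen lacking aldolase: glyceraldehyde-3-phosphate coupling-enzyme reagent preincubated 10 min at RT with compound (at 57.5 uM final), then substrate/coupling system with AmpLite Red added; fluorescence read at 525/598 nm after 20 min RT.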
TrxR1 substrate: qHTS Assay for Substrates of Mammalian Selenoprotein Thioredoxin Reductase 1 (TrxR1): qHTS. Potency, µM (top dose mostly 114 µM). Thioredoxin reductase 1, cytoplasmic (Rattus norvegicus), O89049. purified TrxR1 substrate turnover, NADPH consumption readout. 390,000 compounds, 0.01% hits; also: nearly all actives have a fitted effect of over 50% in size
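Rat TrxR1, dispensed at 90 nM, was prereduced with 400 uM NADPH (final) for 5 min at ~22 deg C, then incubated with compound 15 min before 400 uM selenite. A first-read NADPH fluorescence drop versus no-compound background flagged substrates.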
TrxR1 inh: qHTS Assay for Inhibitors of Mammalian Selenoprotein Thioredoxin Reductase 1 (TrxR1): qHTS | recombinant rTrxR1, NADPH fluorescence consumption, selenite substrate | Thioredoxin reductase 1, cytoplasmic (Rattus norvegicus), O89049 | 390,000 compounds, 1% hits | AID 588453, 2011 | Potency, µM (top dose mostly 114 µM), actives largely listed as inhibitors; also: nearly all actives have a fitted effect of over 65% in size
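Rat TrxR1 (90 nM in the dispensed reagent) was pre-reduced with 400 uM NADPH for 5 min at room temperature, then incubated with compound for 15 min. After 400 uM selenite was added, NADPH fluorescence (Ex 340/Em 450 nm) was followed for 8 min.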
A number is an active result; . = inactive; ? = inconclusive; / = no result given; ! = not active in a repeat; [ ] = remark or other dose. Unless noted, calls follow the shape of the dose curve; as a rule, active = well fitted curve in the direction sought with a large enough effect; inconclusive = small, poorly fitted or top-dose-only effect, or another doubt; inactive = no such curve, though single readings can be large; an effect the other way counts as inactive or inconclusive.

SMILES | Eya2 inh | mIDH1 inhibitor | Coupling enz | TrxR1 substrate | TrxR1 inh
O=S(=O)(c1ccc(Cl)cc1)c1snnc1-c1ccccc1 | . | . | . | . | .
O=C1c2ccccc2NC(c2ccco2)N1O (centres undefined) | . | . | . | . | 40µM
Cc1ccc(S(=O)(=O)N2CCN(c3nc(N(C)c4cc(Cl)ccc4O)nc4ccccc34)CC2)cc1 | / | / | / | . | .
O=C1NC(c2cccc3ccccc23)Nc2ccccc21 (centres undefined) | / | . | / | . | .[11.4 µM]
C/C=C\C=C/C(=O)Nc1cccc(C2=NOC3(C2)C[C@@H](C(N)=O)N(C(=O)CCCCC)C3)c1 (some centres undefined) | . | . | . | . | 14.1µM
NC(=N\N=Cc1ccco1)/C(N)=N/N=Cc1ccco1 | / | . | / | ? | 79µM
C/C(=C\C(=O)c1ccccc1)Nc1ccc(O)cc1 | . | . | -31 | . | .
CCCC(=O)NC(=S)Nc1cccc(NC(=O)c2ccccc2)c1 | . | . | . | . | 22µM
CCOc1ccc(-c2nnc(SCC(=O)Nc3cccc(C#N)c3)o2)cc1 | / | . | / | . | 35.5µM
O=C(CSc1nncc2ccccc12)Nc1ccccc1 | . | . | . | . | .
CC1(C)Cc2c(C#N)c(N3CCCC3)nc(-c3ccco3)c2CO1 | . | / | . | / | /
O=Cc1[nH]c2ccccc2c1N(C(=O)CCl)c1ccccc1 | . | . | . | . | 3.55µM
CC1=C/C(=C\c2ccc(N(C)C)cc2)c2ccccc21 | / | / | / | . | .
CC(=O)c1sc(NC(=O)C2(F)C(F)(F)C(F)(F)C(F)(F)C(F)(F)C2(F)F)nc1C | . | . | . | ? | 35µM
COCc1cc(=O)[nH]c(SCCS(=O)(=O)c2ccc(Cl)cc2Cl)n1 | . | . | . | . | 1.3µM
CCCCC(=O)NC(=S)Nc1cccc(NC(=O)c2ccccc2)c1 | . | . | . | . | .
O=C(/C=C/c1ccco1)Nc1ccccc1C(=O)O | . | . | . | . | 14.1µM
C=CCOC(=O)C1=C(C)OC(N)=C(C#N)C1c1c(C)nn(-c2ccccc2)c1Cl (centres undefined) | . | . | . | . | .
Cn1c2ccccc2c(=O)c2c(=O)n(-c3ccc(F)cc3)c(-c3cccs3)nc21 | . | . | . | . | .
CCCN(CCC)C1=N/C(=C\c2ccco2)C(=O)N1c1ccccc1 | . | . | . | . | 25.1µM
Cc1ccc2cc(C#N)c(NCCCNC(=O)C3CCCO3)nc2c1 (centres undefined) | . | . | -35 | . | ?
O=C(O)/C=C/C(=O)NNC(=O)c1cc(-c2ccccc2)n[nH]1 | . | . | . | . | 6.3µM
Cc1cnccc1/C=C/c1ccc(N)cc1 | / | / | / | . | .
COc1cccc(/C=C/C(=O)OCC(=O)Nc2ccc(Cl)c(S(=O)(=O)N(C)C)c2)c1 | . | . | . | . | .
O=C1C[C@H]2C=CCc3cccc(c32)CN1Cc1ccc(Br)cc1 | / | / | / | . | .
SMILES | Eya2 inh | mIDH1 inhibitor | Coupling enz | TrxR1 substrate | TrxR1 inh
CCCc1nc2sc3c(SCC(=O)NCc4ccco4)ncnc3c2c2c1CCC2 | . | . | . | . | 45µM
Cc1ccc(/C=C/C(=O)Nc2cccnc2)o1 | . | . | . | . | 31.6µM
O[C@@H]1COC2[C@@H](O)CO[C@@H]21 (some centres undefined) | / | / | . | / | /
Cc1ccc(/C=C2/SC(=S)N(C3CCCCC3)C2=O)o1 | . | . | . | . | .
COc1ccc(CCNC(=O)c2cc(-c3ccco3)nc3ccccc23)cc1 | / | . | / | . | ?
Cc1ccc2[nH]c(=O)c(CN(Cc3ccco3)S(=O)(=O)c3c(C)ccc4nsnc34)cc2c1 | . | . | . | . | 28.2µM
CCOc1ccc(CC(=O)NC2CC(C)(C)N(C)C(C)(C)C2)cc1OCC | . | . | / | . | .
O=C(Nc1ccc(S(=O)(=O)N2CCCC2)cc1)c1ccccc1 | . | . | / | . | .
Cc1cc(=O)[nH]c2ccc(O)cc12 | / | / | / | . | .
CCCN1CCCc2cc(CN)ccc21 | . | . | -52 | . | ?
CN1CCc2c(sc3c2C(=O)NC(c2ccccn2)N3)C1 (centres undefined) | . | . | -61.5 | . | ?
O=C(c1ccc2c(c1)C(=O)N(CCCO)C2=O)c1ccc2c(c1)C(=O)N(CCCO)C2=O | . | . | . | . | .
C=C1CCC2C(C)(C)[C@H](O)CC[C@@]2(C)[C@@H]1COc1cc(=O)oc2ccccc12 (some centres undefined) | . | . | . | . | .
COCc1cc(=O)[nH]c(SCCS(=O)(=O)c2ccc(C)cc2)n1 | . | . | . | . | .
O=C(CC(Nc1ccccc1Cl)C(=O)O)c1ccccc1 (centres undefined) | . | . | . | . | 4.5µM
CCOC(=O)Cc1csc(NC(=O)Nc2ccc(OC(F)(F)F)cc2)n1 | . | . | . | . | .
COc1ccc2c(c1OC)C(Cc1ccccc1)N1CCc3cc4c(cc3C1=C2)OCO4 (centres undefined) | / | / | -32.7 | / | /
Cc1cc2c(C)cc(=O)[nH]c2cc1NC(=O)CCl | . | . | . | . | 20µM
Cc1ccc(/C=C2\C(=O)Nc3ccccc32)o1 | . | . | . | . | 17.8µM
Cc1ccc(-n2c(SCC(=O)NCc3ccco3)nnc2-c2cccnc2)c(C)c1 | . | . | . | . | 56µM
CC(=O)C1=C(C)OC(N)=C(C#N)C1c1cc2cccc(C)c2nc1Cl (centres undefined) | . | . | -34 | . | .
Cc1cc(=S)cc(C)n1CCCO | . | . | . | . | 13µM
CCOC(=O)c1ccc(-n2c(C)ccc2C)cc1 | . | . | . | . | .
O=C(/C=C/c1ccc(I)cc1)c1ccc(B(O)O)cc1 | / | / | . | / | /
COc1ccc(NC(=O)COC(=O)Cc2ccccc2[N+](=O)[O-])cc1OC | . | . | . | . | .
CSCC[C@@H]1NC(=O)[C@@H](NC(=O)[C@H](CCCNC(=N)N)NC(=O)[C@H](CC(C)C)NC(=O)[C@H](CCSC)NC(=O)[C@H](CC(=O)O)NC(=O)[C@H](Cc2ccccc2)NC(=O)[C@@H](N)CC(=O)O)CSSC[C@@H](C(=O)N[C@@H](Cc2c[nH]c3ccccc23)C(=O)N[C@@H](CCC(N)=O)C(=O)N[C@@H](Cc2ccc(O)cc2)C(=O)O)NC(=O)[C@@H]2CCCN2C(=O)[C@H](CCCNC(=N)N)NC(=O)[C@H](Cc2ccccc2)NC(=O)[C@H](C(C)C)NC(=O)[C@H](CCCNC(=N)N)NC(=O)CNC(=O)[C@H](CC(C)C)NC1=O | / | / | . | / | /
